Many of the other results were omitted from the sample, so hits are more common in it than they were.
RMI FANCM FP: RMI-FANCM interaction inhibition; Fluorescence polarization, RMI core complex with F-MM2 peptide; hits give low values; FP signal (polarization) at 33 µM; 70,000 tested, 0.58% active; in the data active = FP signal below about 40
The depositor's hits bear a star; ! = a repeat was not active.

SMILES | RMI FANCM FP
Cc1cccc2sc(NNC(=O)c3cc4ccccc4oc3=O)nc12 | 56
CCOC(=O)c1sc(-c2ccc(-c3ccno3)s2)nc1C | 84
CCn1c(/C=N\Nc2nc3ccccc3s2)nc2ccccc21 | 59
NC(=O)c1c(NC(=O)c2ccc(-c3ccccc3)cc2)sc2c1CCCC2 | 59
O=C(NCc1ccc(Cl)c(Cl)c1)c1cc(S(=O)(=O)N2CCC3(CC2)OCCO3)ccc1F | 59
COC(=O)c1cc(OC)c(OC)c(OC)c1NC(=O)c1cccc(F)c1 | 52
CCc1nnc(-c2cc3ccccc3n2Cc2c(F)cccc2Cl)o1 | 57
CC1CN(S(=O)(=O)c2c(Cl)cccc2Cl)CC(C)O1 (centres undefined) | 70
Cc1ccc2oc(C(=O)NCCn3c(C)cc4ccccc43)cc2n1 | 26*
N#Cc1ccc(C(=O)Nc2cccc3c2C(=O)NC3=O)cc1 | 60
CCOC(=O)Cn1c(=NC(=O)c2ccccc2Br)sc2cccc(F)c21 | 63
N#CCC(C(=O)C(F)(F)F)c1ccccc1 (centres undefined) | 59
O=c1cc(O)cc(/C=C/c2ccc(O)c(O)c2)o1 | 15*
Cn1c(=O)cc2c3c(c(Br)ccc31)C(=O)c1ccccc1-2 | 60
O=C(Cc1nc2ccccc2s1)c1ccc(O)cc1O | 24*
Cc1nn(-c2ccccc2)c(N2CCCCC2)c1/C=N\Nc1nc2ccccc2s1 | 8*
Oc1ccccc1C=Nc1ccccc1SCc1csc(-c2ccc(Cl)cc2)n1 | 50
COc1cccc2c1C(=O)c1c(O)c3c(c(O)c1C2=O)C[C@@](O)(C(=O)CO)C[C@@H]3O[C@H]1C[C@H](N)[C@@H](O)[C@H](C)O1 | -10*
COCCN1CCCc2ccc(NS(=O)(=O)c3ccc(C(C)(C)C)cc3)cc21 | 61
Cc1ccccc1Cn1nc2n(C)c(=O)c3ccc(C(=O)NC4CCCC4)cc3n2c1=O | 75
COc1ccc(-c2c(C#N)c(SCC(=O)c3ccc4c(c3)OCCO4)nc3c2C(=O)CC(C)(C)C3)cc1 | 164
O=C(O)c1nccnc1C(=O)N1CCCN(C(=O)c2cccs2)CC1 | 56
Cc1ccc(NC(=O)NCCS(=O)(=O)c2c(C)n(Cc3ccccc3)c3ccccc23)cc1C | 31*
Cn1c(-c2ccccc2)c[nH]c1=S | 60
O=S(=O)(c1ccc2c(c1)OCCO2)N1CCN(Cc2nc(-c3ccco3)cs2)CC1 | 65
SMILES | RMI FANCM FP
CCCOc1ccc(S(=O)(=O)Nc2ccc3c(c2)N(S(=O)(=O)CC)CCC3)cc1C | 83
Cc1cc(-c2nc3cccnc3s2)ccc1NC(=O)c1ccc2ccccc2n1 | 1*
COc1ccc(-c2cc(-c3ccc(OC)cc3)c3c(N)c(C(=O)c4ccc(Cl)cc4)sc3n2)cc1 | 500
CCc1ccc(N(C)S(=O)(=O)c2ccsc2-c2nc(-c3ccc(SC)cc3)no2)cc1 | 70
C=CCNC(=O)C(=O)N1CCN(c2ccc(OC)cc2)CC1 | 53
CCOC(=O)c1cc(C#N)c(Sc2ccccc2)nc1C(F)(F)F | 53
CCOC(=O)N1CCc2c(sc(NC(=O)c3cc4cc([N+](=O)[O-])ccc4s3)c2C(N)=O)C1 | 61
CC(=O)C1=CN(c2ccccc2)C=C(C(C)=O)C1c1ccccc1 | 19*
O=C1/C(=C/c2cccnc2)SC(=S)N1c1ccccc1F | 61
O=C(CSc1ccc(NC(=O)c2cccc(F)c2)nn1)NC1CCCC1 | 72
COc1cccc2cc(C(=O)Nc3nnc(-c4ccc5c(c4)OCO5)o3)oc12 | 65
COC(=O)c1ccc(C(=O)Nc2nc(-c3ccc(OC)c(C)c3)cs2)cc1 | 71
Oc1c(Cl)cc(Cl)cc1/C=N\NCCc1ccccn1 | 45
Cc1ccc(-c2csc(NC(=O)c3nc4ccccc4s3)n2)cc1 | 130
CCOC(=O)c1c(NC(=O)c2cc(S(=O)(=O)C(C)C)c(SC)s2)sc(C)c1C | 37*
CC1(C)CC(=O)c2c(nc(SCC(=O)c3ccc(Cl)c(Cl)c3)c(C#N)c2-c2ccccc2)C1 | 131
CC1(C)C(=O)NCCN1C(=O)C(c1ccccc1)c1ccccc1 | 53
NC(=O)c1ccc[n+](CC(=O)c2ccc3c(c2)Cc2ccccc2-3)c1 | 71
O=C(Nc1cccs1)N1CCn2cccc2C1c1ccc(F)cc1 (centres undefined) | 15*
O=C(Nc1ccc2c(=O)c3cccc(Cl)c3oc2c1)c1cccc(F)c1 | 66
CCOC(=O)N1CCN(C(c2ccncc2)c2c(C)[nH]c3ccccc23)CC1 (centres undefined) | 58
Cc1ccc(C)n1CCNc1ccc(C(F)(F)F)cc1[N+](=O)[O-] | 51
O=C(/C=C/c1cccs1)Nc1nccs1 | 60
O=C1CC(c2ccccc2)CC(=O)N1c1ccccc1 | 56
Cc1csc(CN2CCN(C(=O)c3cccs3)CC2)n1 | 61
SMILES | RMI FANCM FP
CC(=O)Nc1ccc(NCC(O)Cn2c3ccccc3n3c(=O)cc(C)c(C#N)c23)cc1 (centres undefined) | 62
O=C(Cn1c(-c2ccncc2)nc2ccccc21)N1CCN(c2ccccc2)CC1 | 60
c1ccc2c(c1)Nc1nc3ccccc3nc1N2 | -3*
Cc1csc(NC(=O)CCn2cnc3c(cnn3C(C)(C)C)c2=O)n1 | 63
CC(C)=C1N=C(c2ccccc2)OC1=O | 60
Cc1c2c(n3c(nc4ccccc43)c1C#N)SCC2 | 24*
Cc1ccc(-c2noc(-c3cccn(CC(=O)Nc4ccc(F)cc4F)c3=O)n2)cc1 | 95
Cc1ccc(CNC(=O)C(=O)NCC2CCN(Cc3ccccc3)CC2)cc1 | 77
CC1(C)S[C@@H]2[C@H](NC(=O)Cc3ccccc3)C(=O)N2[C@H]1C(=O)O | 63
O=C(Cn1nc(-c2ccc(F)cc2)ccc1=O)NCC1CCCO1 (centres undefined) | 53
Cc1ccc(C)c(S(=O)(=O)NCCOc2ccc(F)cc2)c1 | 62
COc1ccc2nc(NC(=O)c3cc(Cl)cc(Cl)c3)sc2c1 | 61
CCCN1CCCc2cc(CCNC(=O)Cc3cccc(C)c3)ccc21 | 55
CCOC(=O)c1cc(Sc2cccc(OC)c2)cc(C(=O)OCC)n1 | 59
Cc1cc(NC(=O)c2cc(=O)c3ccccc3o2)n(-c2nc3c(c(=O)[nH]2)CCC3)n1 | 9*
O=C1c2ccccc2C(=O)c2c(Sc3cccc4c3C(=O)c3ccccc3C4=O)cccc21 | 60
CCCN1CCCc2cc(CCNC(=O)CC(C)(C)C)ccc21 | 77
O=C(Nc1csc(-c2ccc(Oc3ccc(-c4nc(NC(=O)c5nc6ccccc6s5)cs4)cc3)cc2)n1)c1nc2ccccc2s1 | 31*
Cc1ccc(N=C2C=C(SC#N)C(=O)C(SC#N)=C2)cc1 | -16*
Nc1nc2[nH]c(=O)cnc2c(=O)[nH]1 | 50
Cc1cccc(Nc2ccccc2C(=O)O)c1C | 25*!
Cc1nnc2ccc(N3CCN(C(=O)Nc4ccc(F)cc4F)CC3)nn12 | 67
Cc1ccc(-c2csc3nc(SCC(=O)Nc4ccc5c(c4)OCO5)n(-c4ccccc4)c(=O)c23)o1 | 79
O=C(Nc1nc2c(Cl)ccc(Cl)c2s1)c1ccccc1[N+](=O)[O-] | 59
Fc1cc2[nH]cnc2cc1Cl | 62
SMILES | RMI FANCM FP
CCc1nnc(NC(=O)CCN2C(=O)/C(=C\c3ccco3)SC2=S)s1 | 65
Cc1cc2cc(CNC(=O)c3ccccc3Cl)ccc2n1C | 30*
COc1cc(NS(=O)(=O)c2ccc(NC(=O)c3cccc(C(F)(F)F)c3)cc2)nc(OC)n1 | 57
COC1=CC(=CN(O)c2ccccc2)C=C(OC)C1=O | 63
CCN(CC)Cc1ccc(Nc2ccnc3cc(Cl)ccc23)cc1O | 60
Cc1onc(-c2ccccc2Cl)c1C(=O)Nc1ccc2c(c1)COCO2 | 1*
Cc1ccc(C(=O)Nc2sc3c(c2-c2nc4ccccc4s2)CCN(C(C)C)C3)c(C)c1 | 36

From PubChem BioAssay
